This is one part of a sample in which hits are shown more often than they occur.
Pf Dd2 inh: blocks in vitro growth of P. falciparum Dd2 | P. falciparum Dd2 growth, SYBR Green, 72 h | Potency, µM (doses to about 28.9 µM), for inactives: at the top dose activity, negative = inhibition, hits mostly inhibitors | actives 4.3% (n = 120,000) | AID 1347417; active means well fitted inhibition curve with a large enough effect;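 further: plate controls were DMSO vehicle for no effect and reference drug for full effect; nearly all actives have a fitted effect of over 65% in size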
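Readout: SYBR Green fluorescence, 485 nm excitation, 535 nm emission, after ~16 h lysis at 37C. Before that, Dd2-infected red cells (2.5% hematocrit) grew 72 h with compound, 29 uM top final concentration.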
* hit, by the source's call; i = inactive; [ ] = another dose, or the depositor's remark. Potency means the concentration at half of the fitted maximal effect.

SMILES	Pf Dd2 inh
Nc1nccc(N2CCN(Cc3ccccc3F)C(CCO)C2)n1 (stereo not drawn)	-11%
O=C(CC1COCCN1)N1CCC2(CCC(=O)N(CCc3ccncc3)C2)CC1 (stereo not drawn)	5%
O=C(Cc1ccsc1)N1CCC2(CC1)CC(OCC1CC1)CCO2 (stereo not drawn)	i
CCCNC(=O)O[C@@H]1CC[C@]2(C)C(CC[C@@H](O)[C@H]2CC(=O)NCc2ccc(F)cc2)[C@]1(C)CO (stereo partly drawn)	i
O=C(c1cccc(O)c1)N1CC=C(c2cnc3cnc(-c4ccccc4)cn23)CC1	2µM*
CCOCc1nc(C2CCCN(C(=O)c3ccc(C)c(F)c3)C2)no1 (stereo not drawn)	120%
O=C(Nc1cccc(-n2cccn2)c1)C1CCCN(C(=O)N2CCOCC2)C1 (stereo not drawn)	-13%
Cc1ccc(S(=O)(=O)c2cn(Cc3ccc(F)cc3)c3cc(F)c(F)cc3c2=O)cc1	13%
N#Cc1cccc(CN2CCOC[C@H]2c2ncc(-c3ccc(F)cc3)[nH]2)c1	-10%[44.1 µM]
CCc1noc(CC2CCOC3(CCN(S(=O)(=O)c4ccc(F)c(F)c4)CC3)C2)n1 (stereo not drawn)	-28%
COCC1(CNCc2cn(C)c3ccccc23)C[C@@H](O)[C@@H](O)C1 (stereo partly drawn)	i
CC(=O)Nc1cccc(OCc2nnc(C(=O)N3CCC[C@@H]3c3ccc(Br)cc3)n2Cc2ccccc2)c1	-22%
O=S(=O)(c1ccc(F)cc1)N1[C@H]2CC[C@@H]1c1cncnc1C2	-7%
C[C@@]1(O)CCN(Cc2cn[nH]c2-c2ccccc2)C[C@H]1N1CCCC1	-14%[5.79 µM]
CCC(C)NC(=O)C(NC(=O)c1ccc(C)cc1)C1CCN(C(=O)c2ccc(F)cc2)CC1 (stereo not drawn)	i
CN1C(=O)CS(=O)(=O)C12CCN(C(=O)c1ccc(F)cc1)CC2	8%
COc1ccccc1CC(=O)NCCn1cccc1-c1nc(-c2ccccc2)no1	8.9µM*
COCCc1noc([C@@H]2CC(F)(F)CN2C(=O)C2CC=CC2)n1	-9%
COc1ccc(-c2nc3n(n2)C(c2ccccc2F)C(C(=O)Nc2cccnc2)=C(C)N3)cc1OC (stereo not drawn)	10µM*
Cc1ccsc1C(=O)N1CCC(C2CCN(S(C)(=O)=O)CC2)C1 (stereo not drawn)	-8%
COCCCNc1ccc(C(=O)N2CCC(CN3CCCC3=O)CC2)cn1	-1%
COc1ccc(NC(=O)C2CC(=O)N(c3n[nH]c4ccccc34)C2)c(OC)c1 (stereo not drawn)	-16%
O=C(c1ccc2[nH]ccc2c1)N1CCN(C(=O)c2nnn3c2COC(c2ccccc2)C3)CC1 (stereo not drawn)	-11%
Cc1cccc2nc(-c3ccccn3)c(Nc3ccc(F)cc3)n12	3.2µM*
COC(=O)c1cccc(NC(=S)N[C@H]2CO[C@H]3[C@@H]2OC[C@@H]3n2nnnc2Oc2cccc(N3CCOCC3)c2)c1	-7%
SMILES	Pf Dd2 inh
CCOc1ccccc1CNC(=O)c1cc2cn(C(C)C)cc2s1	-12%
CN(C(=O)Cc1ccc(F)cc1)C1CCCc2ccccc21 (stereo not drawn)	16µM*
c1cc(-c2cc(-c3ccncc3)c3cncn3c2)c2[nH]ncc2c1	i
O=C(O)c1ccc2nc(-c3cc4cc(F)ccc4oc3=O)[nH]c2c1	-1%
CCCn1cc(S(=O)(=O)c2ccccc2)c(=O)c2cc(F)c(N3CCCC3)cc21	-12%
CCOCCc1nc(C2CCOC2)nn1C1CCCCC1 (stereo not drawn)	-3%
COc1ccc(Nc2cnc3ccc(-c4ccc(OC)c(OC)c4)nn23)cc1	1.1µM*
O=C1NCc2ccccc2CC12CCCCN2Cc1cncs1 (stereo not drawn)	7%
Cn1cccc1CN1CCC2(Cc3ccccc3CNC2=O)C1 (stereo not drawn)	-24%
CCOc1ccc(C2=CC(c3cc(Br)ccc3F)n3ncnc3N2)cc1Cl (stereo not drawn)	11µM*
COc1ccc(C(=O)N2CCCCCNC(=O)[C@@H]3CCCC[C@@H]32)c(OC)c1	-2%
COc1ccc(CN2Cc3cc(NC(=O)c4ccc([N+](=O)[O-])cc4)ccc3OC(C)C2=O)c(OC)c1 (stereo not drawn)	10µM*
COc1ccc(NC(=O)c2sc3nc(C)c(C(=O)Nc4ccc(Cl)cc4)c(-c4ccc(Br)cc4)c3c2N)cc1	-3%
NC(=O)CN1CCOC(Cc2cccc(C(F)(F)F)c2)C1 (stereo not drawn)	-4%
O=C(Nc1c(C(=O)N2CCN(c3ccccc3F)CC2)oc2ccccc12)c1ccco1	4%
CC1=C(C(=O)Nc2ccc(Cl)cc2)C(c2ccccc2F)n2nc(SCc3cccc(Cl)c3)nc2N1 (stereo not drawn)	36%
CN(Cc1ccccc1)C(=O)c1ccc(CSc2nc3cccnc3n2Cc2ccccc2F)cc1	-18%
CCOc1ccc(NC(=O)Cn2c(=O)n(CC3CCC(C(=O)NCCc4ccccc4)CC3)c(=O)c3ccccc32)cc1 (stereo not drawn)	-10%
O=c1cc(CN2CCCCC2c2ccccn2)[nH]c2ccc(F)cc12 (stereo not drawn)	-10%
CCOC(=O)c1c(C)oc2nc(C)nc(NCC3CCN(Cc4cccc(C)c4)CC3)c12	i[5.79 µM]
CC(=O)N1C[C@@H](C(=O)N2CCC(Cc3ccccc3)CC2)[C@H](c2nc(C)no2)C1	i
COC(=O)c1ccc2c(c1)nc1n2[C@@H](CNC(C)=O)COC1	24%[44.1 µM]
O=C1Nc2ccc(-c3ccccc3)cc2C(=O)N2CCN(C(=O)c3ccccc3)C[C@H]12	-20%[44.1 µM]
Fc1cccc(-c2cc(-c3cn[nH]c3)c3cncn3c2)c1	-2%[44.1 µM]
CCc1cc(NCc2nc(-c3ccncc3)n[nH]2)n2nc(C)c(C)c2n1	-17%
SMILES	Pf Dd2 inh
O=S(=O)(Cc1ccccc1F)N1CCC(c2noc(-c3ccncc3)n2)C1 (stereo not drawn)	i[5.79 µM]
Cc1ccc2nc(-c3ccccc3O)c(Nc3ccccc3C)n2c1	1.4µM*
COc1ccc2cc1Nc1ccc(cc1)C[C@H](NCc1ccc(C)o1)C(=O)N(C)[C@H](C(=O)NCCC(C)C)C2	1µM*
CC1(C)[C@H](Cc2cc(-c3ccc(F)cc3)on2)C[C@@H]1NC1CCC1	11µM*
CCCn1cc(S(=O)(=O)c2ccc(OC)cc2)c(=O)c2cc(F)c(N3CCCCCC3)cc21	11µM*
CC1=NS(=O)(=O)N(C)C=C1C(=O)OCc1nc(Cc2cccc(C)c2)no1	16%
N#Cc1cccc(CN2CCOCCNC(=O)CC2)c1	-15%
CC(C)(C)c1coc([C@@H]2COCCN2Cc2ccccc2F)n1	i
CCOC(=O)c1[nH]c(C)c(CCC(=O)NCc2cccc(Cl)c2)c1C	-16%
Cc1ccc2nc3n(c2c1)[C@@H](CNCc1ccc(C#N)cc1)COC3	-9%[44.1 µM]
C=CCOC(=O)C1=C(C)N=C2SC=C(CC(=O)NCC3CC3)N2C1c1ccc(OC)c(OC)c1 (stereo not drawn)	0%
COc1ccc(-c2cc(-c3cn[nH]c3)c3cncn3c2)cn1	-17%[44.1 µM]
CNc1ncc(C(=O)N2C[C@H]3COc4ccccc4C[C@@]3(C(=O)O)C2)cn1	-4%
CCCNC(=O)C1COC2(CCN(C(=O)c3ccco3)CC2)N1C(=O)c1ccc(F)cc1 (stereo not drawn)	-7%
CN(CCC(O)c1ccccc1)c1nccc(-c2cccnc2)n1 (stereo not drawn)	10µM*
Cc1ccc(Nc2c3c(nc4nncn24)CCC3)cc1C	10µM*
COc1ccc(C(=O)N[C@@H]2CN(S(C)(=O)=O)C[C@H]2CN(C)C)cc1OC	23%
Cc1cccc(C(=O)N2CCCCCNC(=O)[C@@H]3CCCC[C@@H]32)c1	3%
Cc1nc(N2CCC(NC(=O)c3ccccc3F)CC2)cc(C(F)(F)F)n1	i
O=C(c1cc2ccc3cccnc3c2[nH]1)N1CCCCC1	7%
